In the library only some 8% were active in any assay of this set; here they are far more common.
LASV entry inh – inhibitors of Lassa virus binding or entry into cells | Lassa virus pseudotyped entry inhibition, cell-based qHTS | Potency, µM (top dose mostly 49.2 µM), hits mostly inhibitors | 18,000 compounds, 4.1% hits | AID 720533
Marburg entry – blocks Marburg virus binding or cell entry; Marburg virus pseudotype entry/binding inhibition, cell-based; Potency, µM (titrated, usually from 49.2 µM), hits mostly inhibitors; 18,000 compounds, 6.5% hits; AID 720532
Large screens that a line does not name were inactive; ! = not confirmed by another sample. Calls come from the whole dose curve; tested in HEK293 cells.

COc1ccc2ncn(-c3cc(OC(C)c4ccccc4Cl)c(C(N)=O)s3)c2c1 (stereo unspecified)	LASV entry inh inconclusive, Marburg entry 0.32µM
COc1ccc2cc1Oc1ccc(cc1)CC1c3cc(c(OC)cc3CCN1C)Oc1c(OC)c(OC)c(OC)c3c1C(C2)N(C)CC3 (stereo unspecified)	LASV entry inh inconclusive, Marburg entry 10µM
COc1ccc(O[C@H]2C=C[C@@H](c3ccccc3)O[C@H]2COC(=O)CCC(C)=NO[C@H](C)c2cn([C@@H]3COC[C@@H]3O)nn2)cc1	none (no result: LASV entry inh)
COC(=O)C1=C(C(=O)OC)[C@@H]2N(C)c3ccccc3[C@@]23CCC(=O)N(Cc2cc(OC)c(OC)c(OC)c2)C3=N1	none
C[C@@H]1CC[C@H]2C(=O)N3[C@@H](CC[C@@H](C)[C@@H]3c3ccc(-c4ccco4)cc3)C(=O)N2[C@@H]1c1ccc(-c2ccco2)cc1	none
CC(C)C[C@H](NC(=O)CNC(=O)[C@H](Cc1ccc(O)cc1)NC(=O)[C@H](CO)NC(=O)[C@H](Cc1c[nH]c2ccccc12)NC(=O)[C@H](Cc1cnc[nH]1)NC(=O)[C@@H]1CCC(=O)N1)C(=O)N[C@@H](CCCN=C(N)N)C(=O)N1CCC[C@H]1C(=O)NCC(N)=O (stereo in doubt)	none
CSC[C@H]1CN(CCc2ccccc2)C(=O)[C@H]1CC(=O)Nc1ccccc1	none
CCCCCCCCCCCCCCCCn1cc[n+](Cc2ccccc2)c1C	LASV entry inh 11µM, Marburg entry 7.1µM
CC(C)c1ccc(Cn2ccc3c4c(N)nc(NC5CC5)nc4ccc32)cc1	LASV entry inh 13µM, Marburg entry 4µM
CC1=C(C(=O)Nc2ccc3[nH]ncc3c2)C(c2ccc3ccccc3c2)CC(=O)N1 (stereo unspecified)	none
O=C(O)COCCN1CCN(C(c2ccccc2)c2ccc(Cl)cc2)CC1 (stereo unspecified)	none
O=C(NCC1CCC2(CCN(Cc3ccccc3O)CC2)O1)C1CCCO1 (stereo unspecified)	none
CCOC(=O)C1=C(C)NC(C)=C(C(=O)OC)[C@H]1c1cccc([N+](=O)[O-])c1	Marburg entry inconclusive
C[C@H]1[C@@H](c2ccccc2)Oc2c(Cl)cccc2S(=O)(=O)N1Cc1cccc(Cl)c1	Marburg entry inconclusive
O[C@@H](c1cc(C(F)(F)F)nc2c(C(F)(F)F)cccc12)[C@H]1CCCCN1	LASV entry inh 28µM, Marburg entry 10µM
COC(=O)CC=C[C@@H](C)[C@H](OC)c1c(Br)ccc2c1OCO2	Marburg entry inconclusive
C=CCN1c2ccccc2[C@]23CCC(=O)N(CCCOC(C)C)C2=NC(C(=O)OC)=C(C(=O)OC)[C@H]13	none
C=CC[C@@H]1C=C[C@@H](Oc2ccc(OC)cc2)[C@H](CO)O1	none
CCC=C1C(=O)[C@]2(C(=O)c3ccccc3)C[C@H]3CCC(CCC)(C2=O)[C@@]13OC	Marburg entry inconclusive
CCOc1ccccc1CN1CCCC(c2nc(C)ncc2-c2ccc(F)cc2)C1 (stereo unspecified)	Marburg entry 10µM
CC(=O)Oc1c(-c2ccccc2)oc2c(CC=C(C)C)c3c(c(OC(C)=O)c2c1=O)C=CC(C)(C)O3	none
CN(C)CCCSC(=N)N	Marburg entry 14µM!
CCCCCCCCCCCCCCCC(=O)O[C@@H]1CC(C)=C(/C=C/C(C)=C/C=C/C(C)=C/C=C/C=C(C)/C=C/C=C(C)/C=C/C2=C(C)C[C@@H](OC(=O)CCCCCCCCCCCCCCC)CC2(C)C)C(C)(C)C1	none
c1ccc(CCNc2nc(-c3ccccc3)cs2)cc1	LASV entry inh 16µM, Marburg entry inconclusive
Fc1ccc([C@H]2CCNC[C@H]2COc2ccc3c(c2)OCO3)cc1	LASV entry inh inconclusive, Marburg entry 11µM
Nc1nc(N)c(N=O)c(OCC2CCCCC2)n1	Marburg entry 11µM
CC(C)C[C@H](NC(=O)[C@H](CCc1ccccc1)NC(=O)CN1CCOCC1)C(=O)N[C@@H](Cc1ccccc1)C(=O)N[C@@H](CC(C)C)C(=O)[C@@]1(C)CO1	LASV entry inh 11µM, Marburg entry inconclusive
COCC(=O)Nc1cc(C(=O)N2CCc3c([nH]c4ccccc34)C2)cc2nc(-c3ccccc3)n(C)c12	none
COc1cccc(-c2nc3cc4c(cc3cc2CN(C(=O)c2cccs2)C2CC2)CCC4)c1OC	LASV entry inh 13µM, Marburg entry inconclusive
CCN(CC)C(=O)N[C@H]1C[C@@H]2c3cccc4[nH]cc(c34)C[C@H]2N(C)C1	none
COCCOC(=O)C1=C(C)NC(C)=C(C(=O)OC(C)C)[C@H]1c1cccc([N+](=O)[O-])c1	none
COC[C@@H](O)[C@H]1OCc2cccc(OC)c2[C@H]1C=Cc1ccccc1	none
C=C(C)CCCN1C=C(C(C)=O)C(c2ccccc2)NC1=O (stereo unspecified)	none
COC(=O)N[C@H](C(C(=O)OC)=C(C)NCc1ccccc1)c1cccs1	none (no result: LASV entry inh)
CCn1c(-c2nonc2N)nc2c(C#CCN)ncc(OCCCN)c21	Marburg entry inconclusive
C[n+]1ccc(/C=C/c2ccc3ccccc3c2)cc1	LASV entry inh 11µM, Marburg entry inconclusive
COc1ccc(O[C@H]2C=C[C@@H](c3ccccc3)O[C@H]2CON=C2[C@H]3CCn4c(=O)n(-c5ccccc5)c(=O)n4[C@@H]3[C@H](O)[C@@H]3O[C@H]23)cc1	none
CO[C@H]1C[C@@H]2CC[C@@H](C)[C@@](O)(O2)C(=O)C(=O)N2CCCC[C@H]2C(=O)OC([C@H](C)C[C@@H]2CC[C@@H](O)[C@H](OC)C2)CC(=O)[C@H](C)/C=C(\C)[C@@H](O)[C@@H](OC)C(=O)[C@H](C)C[C@H](C)/C=C/C=C/C=C/1C (stereo partly specified)	LASV entry inh 28µM!, Marburg entry 35µM!
O=P12OCC=C[C@H](C[C@H](CC3C#C3)O1)O2	none (no result: LASV entry inh)
O=c1c(O)c(-c2ccccc2)oc2cc(O)cc(O)c12	none
COc1ccc2c(c1OC)CN1CCc3cc4c(cc3C1C2)OCO4 (stereo unspecified)	none
CC[C@]1(O)CC[C@H]2[C@@H]3CCC4=CCCC[C@@H]4[C@H]3CC[C@@]21C	LASV entry inh 14µM
CCCCCCN1C[C@H](O)[C@@H](n2cc(C3CC3)nn2)C[C@H]1c1ccccc1	Marburg entry inconclusive
COC(=O)/C(C)=C\CC12OC(C)(C)C3CC(C=C4C(=O)c5c(OC)c6c(c(CC=C(C)C)c5OC431)OC(C)(CCC=C(C)C)C=C6)C2=O (stereo unspecified)	LASV entry inh 4.5µM, Marburg entry 2.8µM
Cc1cccc(C)c1Nc1oc(-c2ccccc2)nc1C(C)(C)C	none
COc1cc(O)c(C(=O)C=Cc2ccccc2)c(O)c1	Marburg entry inconclusive
COc1cccc([C@H]2Oc3ccc(OC)cc3C(=NOC[C@@H](C)[C@H](OCc3ccccc3)C(C)C)[C@H]2O)c1	none
COc1cc(Nc2nccc(Nc3ccc4c(C)[nH]nc4c3)n2)cc(OC)c1OC	LASV entry inh inconclusive, Marburg entry 10µM
COc1cc(-c2ccc(C(F)(F)F)cn2)cc2c1OCCN(S(=O)(=O)C[C@]13CC[C@H](CC1=O)C3(C)C)C2	LASV entry inh 13µM, Marburg entry inconclusive
COc1ccccc1N1C(=O)[C@@H]2CSCCS(=O)(=O)N2C1=O	none
CCCCCC(=O)N1C[C@H](n2cc(C3CC3)nn2)[C@@H](O)C[C@H]1c1ccc(Cl)cc1	LASV entry inh inconclusive
CC1(C)CN(C2CCCCC2)C(=O)[C@@H]1CC(=O)Nc1ccc(Br)cc1	none
COc1cc(CNCc2cc3ccc(F)cc3nc2N2CCOCC2)cc(OC)c1OC	none
COc1ccc2c(c1)O[C@@H](c1ccc3c(c1)OCO3)[C@H](OC(=O)NS(=O)(=O)c1ccc(F)cc1)C2=O	none
CCOC(=O)CCN1C(=O)[C@@H]2[C@H]3[C@H](O)[C@H](O)CC(=NO[C@@H]4O[C@H](COC(C)=O)[C@@H](OC(C)=O)[C@H](OC(C)=O)[C@@H]4OC(C)=O)[C@H]3CC[C@H]2C1=O	none
CC(=O)c1ccc(-c2c(C)cc3oc(=O)cc(-c4ccccc4)c3c2C)cc1	LASV entry inh inconclusive

From PubChem
